# Data: PMC7862700, “An all-to-all approach to the identification of sequence-specific readers for epigenetic DNA modifications on cytosine”
# What was measured:
# Assay in all cases: DAPPL (digital affinity profiling via proximity ligation, sequencing); 10 mM Tris-HCl pH 7.5, 50 mM NaCl, 1 mM DTT, 4% glycerol, room temperature, 30 min; GST-TFs on glutathione beads, 16-mer random dsDNA library, 0.1% formaldehyde crosslink after washing; high values mean tight binding
# Conditions in all cases: protein: recombinant; tags: N-terminal GST; dsDNA, one strand shown
# [1] = molecular target: T1, ELK1 (Homo sapiens, UniProt P19419 1-428)
# T1 sequence: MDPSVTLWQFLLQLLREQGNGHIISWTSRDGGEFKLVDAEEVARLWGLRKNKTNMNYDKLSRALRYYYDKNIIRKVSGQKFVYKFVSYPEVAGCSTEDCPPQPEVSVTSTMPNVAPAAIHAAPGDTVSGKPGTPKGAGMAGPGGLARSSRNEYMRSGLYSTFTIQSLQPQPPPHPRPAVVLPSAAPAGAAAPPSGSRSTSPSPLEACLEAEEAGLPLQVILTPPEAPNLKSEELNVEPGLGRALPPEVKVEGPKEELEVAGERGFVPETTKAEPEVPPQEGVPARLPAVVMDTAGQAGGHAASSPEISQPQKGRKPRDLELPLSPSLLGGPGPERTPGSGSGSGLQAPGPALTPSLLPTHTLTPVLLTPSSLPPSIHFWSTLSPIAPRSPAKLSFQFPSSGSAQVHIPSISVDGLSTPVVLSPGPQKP
# Procedure, shortened: (§1)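 Pools were built from human transcription factors expressed in yeast as GST fusions, captured on glutathione beads and DNA-barcoded, along with a tag-only sample. Incubation with 200 nmole of a 16-mer random double-stranded DNA library lasted 30 min at room temperature in Tris/NaCl/DTT/glycerol buffer, and was followed by washing, 0.1% formaldehyde crosslinking, proximity ligation, PCR amplification and Illumina NextSeq500 sequencing. Binding signal is the quotient of each hexamer's read frequency for a factor and its frequency for the tag-only sample.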
# [2] = molecular target: T2, GABPA (Homo sapiens, UniProt Q06546 1-454)
# T2 sequence: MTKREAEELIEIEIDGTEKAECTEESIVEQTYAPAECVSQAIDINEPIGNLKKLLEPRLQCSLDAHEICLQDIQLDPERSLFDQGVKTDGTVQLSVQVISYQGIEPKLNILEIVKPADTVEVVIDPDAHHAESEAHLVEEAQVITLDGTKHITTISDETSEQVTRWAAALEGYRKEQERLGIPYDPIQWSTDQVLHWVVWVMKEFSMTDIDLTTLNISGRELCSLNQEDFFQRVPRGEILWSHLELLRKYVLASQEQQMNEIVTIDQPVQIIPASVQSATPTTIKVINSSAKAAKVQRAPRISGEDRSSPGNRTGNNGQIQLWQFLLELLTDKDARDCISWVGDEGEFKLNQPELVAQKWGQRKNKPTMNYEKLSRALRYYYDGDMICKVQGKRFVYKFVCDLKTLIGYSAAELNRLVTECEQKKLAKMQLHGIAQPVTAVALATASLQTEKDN
# Procedure, shortened: as §1
# [3] = molecular target: T3, ERG (Homo sapiens, UniProt P11308 1-479)
# T3 sequence: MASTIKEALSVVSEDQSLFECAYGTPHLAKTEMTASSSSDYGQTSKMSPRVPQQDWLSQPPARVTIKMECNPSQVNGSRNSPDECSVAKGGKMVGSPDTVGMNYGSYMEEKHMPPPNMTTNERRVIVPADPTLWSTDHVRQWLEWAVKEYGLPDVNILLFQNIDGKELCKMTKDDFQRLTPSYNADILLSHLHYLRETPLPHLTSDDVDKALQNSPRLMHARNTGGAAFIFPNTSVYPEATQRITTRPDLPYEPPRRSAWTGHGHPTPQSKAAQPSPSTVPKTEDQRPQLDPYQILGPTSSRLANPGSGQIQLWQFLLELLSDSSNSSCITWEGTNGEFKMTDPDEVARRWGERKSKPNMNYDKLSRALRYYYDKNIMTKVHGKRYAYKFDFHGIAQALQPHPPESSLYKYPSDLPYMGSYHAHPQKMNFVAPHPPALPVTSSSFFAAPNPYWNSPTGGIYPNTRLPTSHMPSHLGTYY
# Procedure, shortened: as §1
# [4] = molecular target: ELF1 (Homo sapiens, UniProt P32519 1-619)
# Procedure, shortened: as §1
# [5] = molecular target: T4, EHF (Homo sapiens, UniProt Q9NZC4 1-300)
# T4 sequence: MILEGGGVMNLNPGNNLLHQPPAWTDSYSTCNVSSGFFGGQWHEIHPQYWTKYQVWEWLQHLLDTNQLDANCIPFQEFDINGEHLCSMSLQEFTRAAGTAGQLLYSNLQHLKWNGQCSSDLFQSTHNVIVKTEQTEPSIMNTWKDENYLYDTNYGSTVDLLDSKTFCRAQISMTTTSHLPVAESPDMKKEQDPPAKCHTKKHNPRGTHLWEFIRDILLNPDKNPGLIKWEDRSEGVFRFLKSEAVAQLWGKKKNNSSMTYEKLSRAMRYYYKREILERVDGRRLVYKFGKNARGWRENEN
# Procedure, shortened: as §1
# [6] = molecular target: SPIB (Homo sapiens, UniProt Q01892 1-262)
# Procedure, shortened: as §1
# [7] = molecular target: T5, FEV (Homo sapiens, UniProt Q99581 1-238)
# T5 sequence: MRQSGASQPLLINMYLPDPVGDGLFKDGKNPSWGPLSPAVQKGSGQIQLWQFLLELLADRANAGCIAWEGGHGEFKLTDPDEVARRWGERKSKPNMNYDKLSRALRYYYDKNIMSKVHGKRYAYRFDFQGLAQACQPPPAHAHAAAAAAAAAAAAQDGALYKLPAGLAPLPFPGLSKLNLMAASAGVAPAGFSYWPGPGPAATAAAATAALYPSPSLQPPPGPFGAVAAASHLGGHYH
# Procedure, shortened: as §1
# [8] = molecular target: ETV5 (Homo sapiens, UniProt P41161 1-510)
# Procedure, shortened: as §1
# [9] = molecular target: ELF4 (Homo sapiens, UniProt Q99607 1-663)
# Procedure, shortened: as §1
# [10] = molecular target: T6, ELK4 (Homo sapiens, UniProt P28324-2 1-405)
# T6 sequence: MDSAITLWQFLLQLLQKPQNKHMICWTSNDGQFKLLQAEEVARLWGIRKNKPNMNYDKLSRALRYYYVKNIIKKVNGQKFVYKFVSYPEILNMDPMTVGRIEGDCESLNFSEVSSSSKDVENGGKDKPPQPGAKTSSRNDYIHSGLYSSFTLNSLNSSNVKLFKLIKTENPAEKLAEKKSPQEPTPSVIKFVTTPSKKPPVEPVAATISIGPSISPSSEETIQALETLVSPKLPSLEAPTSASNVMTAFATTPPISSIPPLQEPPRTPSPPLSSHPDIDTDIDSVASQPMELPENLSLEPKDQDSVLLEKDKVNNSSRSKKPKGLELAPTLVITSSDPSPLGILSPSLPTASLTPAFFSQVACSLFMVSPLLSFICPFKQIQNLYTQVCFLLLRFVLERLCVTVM
# Procedure, shortened: as §1
# [11] = molecular target: T7, ETV2 (Homo sapiens, UniProt O00321 1-342)
# T7 sequence: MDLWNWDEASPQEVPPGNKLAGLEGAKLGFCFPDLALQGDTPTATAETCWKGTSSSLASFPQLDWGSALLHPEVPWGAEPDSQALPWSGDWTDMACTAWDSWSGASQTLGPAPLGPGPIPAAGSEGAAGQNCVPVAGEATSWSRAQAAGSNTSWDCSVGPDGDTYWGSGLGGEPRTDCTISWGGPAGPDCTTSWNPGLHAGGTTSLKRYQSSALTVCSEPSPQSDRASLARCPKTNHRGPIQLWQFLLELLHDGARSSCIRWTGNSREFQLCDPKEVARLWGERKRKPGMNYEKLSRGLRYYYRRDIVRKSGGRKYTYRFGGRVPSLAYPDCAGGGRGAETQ
# Procedure, shortened: as §1
# [12] = molecular target: ETV1 (Homo sapiens, UniProt P50549 1-477)
# Procedure, shortened: as §1
# [13] = molecular target: T8, ERF (Homo sapiens, UniProt P50548 1-548)
# T8 sequence: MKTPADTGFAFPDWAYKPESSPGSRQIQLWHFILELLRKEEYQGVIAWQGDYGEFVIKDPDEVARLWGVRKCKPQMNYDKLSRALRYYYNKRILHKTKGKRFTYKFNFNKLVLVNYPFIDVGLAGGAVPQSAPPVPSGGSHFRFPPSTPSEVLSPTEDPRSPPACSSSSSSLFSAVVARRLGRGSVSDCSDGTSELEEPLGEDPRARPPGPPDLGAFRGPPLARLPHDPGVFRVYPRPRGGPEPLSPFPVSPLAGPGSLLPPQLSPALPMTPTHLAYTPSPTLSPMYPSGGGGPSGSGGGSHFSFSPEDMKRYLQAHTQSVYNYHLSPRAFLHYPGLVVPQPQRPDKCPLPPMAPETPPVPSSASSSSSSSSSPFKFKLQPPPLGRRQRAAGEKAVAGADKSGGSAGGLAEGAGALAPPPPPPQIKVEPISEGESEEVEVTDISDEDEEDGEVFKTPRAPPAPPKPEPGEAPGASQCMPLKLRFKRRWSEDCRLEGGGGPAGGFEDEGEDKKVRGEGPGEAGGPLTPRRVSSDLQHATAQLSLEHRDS
# Procedure, shortened: as §1
# [14] = molecular target: T9, ETV3L (Homo sapiens, UniProt Q6ZN32 1-361)
# T9 sequence: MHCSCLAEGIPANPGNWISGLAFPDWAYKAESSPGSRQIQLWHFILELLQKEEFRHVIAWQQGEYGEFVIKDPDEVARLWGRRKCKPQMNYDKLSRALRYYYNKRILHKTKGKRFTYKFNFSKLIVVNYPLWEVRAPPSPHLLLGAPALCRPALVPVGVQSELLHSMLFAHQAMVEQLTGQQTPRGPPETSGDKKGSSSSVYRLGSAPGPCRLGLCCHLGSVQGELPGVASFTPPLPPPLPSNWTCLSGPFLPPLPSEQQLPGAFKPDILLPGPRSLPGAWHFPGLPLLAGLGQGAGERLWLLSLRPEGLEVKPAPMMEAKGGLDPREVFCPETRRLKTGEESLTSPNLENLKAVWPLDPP
# Procedure, shortened: as §1
# [15] = molecular target: T10, ETS2 (Homo sapiens, UniProt P15036 1-469)
# T10 sequence: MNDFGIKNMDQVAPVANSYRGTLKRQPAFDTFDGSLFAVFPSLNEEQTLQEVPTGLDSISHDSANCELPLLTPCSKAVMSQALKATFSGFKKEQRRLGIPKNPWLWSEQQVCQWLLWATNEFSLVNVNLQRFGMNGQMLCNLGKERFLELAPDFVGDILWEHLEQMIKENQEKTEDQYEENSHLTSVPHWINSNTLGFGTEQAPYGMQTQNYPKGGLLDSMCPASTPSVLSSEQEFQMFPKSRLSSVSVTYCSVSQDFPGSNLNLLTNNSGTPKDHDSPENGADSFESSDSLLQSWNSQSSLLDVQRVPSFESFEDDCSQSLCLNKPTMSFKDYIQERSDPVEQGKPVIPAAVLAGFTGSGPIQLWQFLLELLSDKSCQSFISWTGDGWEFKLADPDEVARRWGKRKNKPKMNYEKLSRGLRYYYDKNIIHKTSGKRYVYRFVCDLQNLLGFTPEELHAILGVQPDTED
# Procedure, shortened: as §1
# [16] = molecular target: T11, SPDEF (Homo sapiens, UniProt O95238 1-335)
# T11 sequence: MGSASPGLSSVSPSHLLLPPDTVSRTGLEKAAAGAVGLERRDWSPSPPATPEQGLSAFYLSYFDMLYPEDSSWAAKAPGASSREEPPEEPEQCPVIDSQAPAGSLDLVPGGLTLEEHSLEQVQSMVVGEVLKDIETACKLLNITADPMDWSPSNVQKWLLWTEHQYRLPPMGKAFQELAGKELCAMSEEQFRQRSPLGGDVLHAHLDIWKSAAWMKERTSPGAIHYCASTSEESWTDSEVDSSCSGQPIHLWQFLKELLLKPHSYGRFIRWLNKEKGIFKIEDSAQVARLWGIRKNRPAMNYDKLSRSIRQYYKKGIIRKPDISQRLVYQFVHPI
# Procedure, shortened: as §1
# [17] = molecular target: T12, ETV7 (Homo sapiens, UniProt Q9Y603 1-341)
# T12 sequence: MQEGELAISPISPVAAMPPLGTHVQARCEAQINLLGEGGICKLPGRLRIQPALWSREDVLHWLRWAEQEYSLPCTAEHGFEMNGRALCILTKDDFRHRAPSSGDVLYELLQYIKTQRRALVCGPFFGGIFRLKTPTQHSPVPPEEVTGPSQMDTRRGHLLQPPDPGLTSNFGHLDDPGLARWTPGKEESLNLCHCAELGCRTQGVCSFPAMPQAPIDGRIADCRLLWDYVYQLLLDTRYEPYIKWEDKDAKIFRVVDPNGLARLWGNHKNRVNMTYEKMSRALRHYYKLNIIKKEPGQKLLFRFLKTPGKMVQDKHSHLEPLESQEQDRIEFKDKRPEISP
# Procedure, shortened: as §1
# [18] = molecular target: T13, ETV3 (Homo sapiens, UniProt P41162-2 1-143)
# T13 sequence: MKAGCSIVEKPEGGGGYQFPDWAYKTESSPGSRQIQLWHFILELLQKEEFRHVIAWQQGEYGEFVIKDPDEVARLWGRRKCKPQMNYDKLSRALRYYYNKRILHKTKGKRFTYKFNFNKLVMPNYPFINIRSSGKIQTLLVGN
# Procedure, shortened: as §1
# [19] = molecular target: ETV6 (Homo sapiens, UniProt P41212 1-452)
# Procedure, shortened: as §1
# Chain of ETV6 (P41212 whole entry): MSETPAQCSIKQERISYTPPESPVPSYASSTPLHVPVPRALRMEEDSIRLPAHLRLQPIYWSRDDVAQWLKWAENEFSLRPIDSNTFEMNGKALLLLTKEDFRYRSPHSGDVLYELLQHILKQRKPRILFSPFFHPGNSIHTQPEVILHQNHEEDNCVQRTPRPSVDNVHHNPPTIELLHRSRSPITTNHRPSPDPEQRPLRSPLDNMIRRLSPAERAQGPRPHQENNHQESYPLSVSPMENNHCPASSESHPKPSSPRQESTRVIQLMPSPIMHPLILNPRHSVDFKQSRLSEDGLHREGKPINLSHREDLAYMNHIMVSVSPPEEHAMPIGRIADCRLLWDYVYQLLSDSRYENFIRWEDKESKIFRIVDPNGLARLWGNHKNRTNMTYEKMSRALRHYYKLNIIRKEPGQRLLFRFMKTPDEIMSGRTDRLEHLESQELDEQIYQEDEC
# Chain of ETV5 (P41161 whole entry): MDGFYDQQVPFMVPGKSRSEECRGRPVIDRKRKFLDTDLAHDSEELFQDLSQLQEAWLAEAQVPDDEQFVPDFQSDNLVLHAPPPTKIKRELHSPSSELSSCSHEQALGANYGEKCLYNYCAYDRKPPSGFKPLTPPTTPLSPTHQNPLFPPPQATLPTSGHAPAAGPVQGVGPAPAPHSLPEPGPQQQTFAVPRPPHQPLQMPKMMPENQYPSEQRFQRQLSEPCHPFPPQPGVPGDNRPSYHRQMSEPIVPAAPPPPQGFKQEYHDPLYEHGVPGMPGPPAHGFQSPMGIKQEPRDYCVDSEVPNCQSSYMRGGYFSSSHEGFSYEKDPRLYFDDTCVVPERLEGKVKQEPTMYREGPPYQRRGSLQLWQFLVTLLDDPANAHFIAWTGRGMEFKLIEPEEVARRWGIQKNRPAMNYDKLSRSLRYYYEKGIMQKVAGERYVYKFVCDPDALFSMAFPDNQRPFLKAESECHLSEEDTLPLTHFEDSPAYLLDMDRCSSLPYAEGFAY
# Chain of ELF1 (P32519 whole entry): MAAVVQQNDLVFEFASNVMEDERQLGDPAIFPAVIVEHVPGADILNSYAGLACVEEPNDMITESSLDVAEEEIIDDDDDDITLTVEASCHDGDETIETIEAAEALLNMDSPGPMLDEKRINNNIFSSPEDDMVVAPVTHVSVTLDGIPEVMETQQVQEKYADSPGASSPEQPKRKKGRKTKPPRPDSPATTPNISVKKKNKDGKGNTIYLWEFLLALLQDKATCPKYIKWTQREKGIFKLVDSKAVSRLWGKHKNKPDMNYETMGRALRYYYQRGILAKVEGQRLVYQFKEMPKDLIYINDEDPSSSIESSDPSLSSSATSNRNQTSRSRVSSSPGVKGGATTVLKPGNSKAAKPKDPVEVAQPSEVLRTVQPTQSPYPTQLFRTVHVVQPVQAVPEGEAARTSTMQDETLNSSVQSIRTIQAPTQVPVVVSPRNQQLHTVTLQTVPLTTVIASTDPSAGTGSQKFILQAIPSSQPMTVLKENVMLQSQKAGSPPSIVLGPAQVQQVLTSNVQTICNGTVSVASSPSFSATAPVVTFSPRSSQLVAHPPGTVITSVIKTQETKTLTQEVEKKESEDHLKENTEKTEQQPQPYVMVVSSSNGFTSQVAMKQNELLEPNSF
# Chain of SPIB (Q01892 whole entry): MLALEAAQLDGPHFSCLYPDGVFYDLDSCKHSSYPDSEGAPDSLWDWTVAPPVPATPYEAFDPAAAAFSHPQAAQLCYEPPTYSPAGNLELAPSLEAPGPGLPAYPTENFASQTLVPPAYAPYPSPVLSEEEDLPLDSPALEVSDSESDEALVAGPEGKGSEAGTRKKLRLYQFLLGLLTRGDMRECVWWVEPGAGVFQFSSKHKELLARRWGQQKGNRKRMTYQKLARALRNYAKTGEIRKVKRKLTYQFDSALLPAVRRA
# Chain of ELF4 (Q99607 whole entry): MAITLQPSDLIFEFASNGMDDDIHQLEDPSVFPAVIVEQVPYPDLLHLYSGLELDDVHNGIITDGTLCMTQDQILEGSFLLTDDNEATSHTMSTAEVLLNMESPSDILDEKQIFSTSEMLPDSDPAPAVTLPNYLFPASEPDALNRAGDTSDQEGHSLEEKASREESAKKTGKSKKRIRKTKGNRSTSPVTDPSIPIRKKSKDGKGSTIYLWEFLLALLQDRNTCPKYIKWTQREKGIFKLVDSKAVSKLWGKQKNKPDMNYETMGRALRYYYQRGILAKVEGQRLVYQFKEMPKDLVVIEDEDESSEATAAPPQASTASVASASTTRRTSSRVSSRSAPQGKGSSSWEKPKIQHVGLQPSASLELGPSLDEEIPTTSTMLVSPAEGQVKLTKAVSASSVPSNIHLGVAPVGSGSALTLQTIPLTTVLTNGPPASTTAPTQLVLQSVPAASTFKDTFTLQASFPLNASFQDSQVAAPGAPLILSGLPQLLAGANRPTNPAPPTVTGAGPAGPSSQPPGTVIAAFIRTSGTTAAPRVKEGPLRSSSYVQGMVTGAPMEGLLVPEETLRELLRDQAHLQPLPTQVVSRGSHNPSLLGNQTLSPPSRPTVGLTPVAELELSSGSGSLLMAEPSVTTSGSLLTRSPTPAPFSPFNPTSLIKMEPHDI
# Chain of ETV1 (P50549 whole entry): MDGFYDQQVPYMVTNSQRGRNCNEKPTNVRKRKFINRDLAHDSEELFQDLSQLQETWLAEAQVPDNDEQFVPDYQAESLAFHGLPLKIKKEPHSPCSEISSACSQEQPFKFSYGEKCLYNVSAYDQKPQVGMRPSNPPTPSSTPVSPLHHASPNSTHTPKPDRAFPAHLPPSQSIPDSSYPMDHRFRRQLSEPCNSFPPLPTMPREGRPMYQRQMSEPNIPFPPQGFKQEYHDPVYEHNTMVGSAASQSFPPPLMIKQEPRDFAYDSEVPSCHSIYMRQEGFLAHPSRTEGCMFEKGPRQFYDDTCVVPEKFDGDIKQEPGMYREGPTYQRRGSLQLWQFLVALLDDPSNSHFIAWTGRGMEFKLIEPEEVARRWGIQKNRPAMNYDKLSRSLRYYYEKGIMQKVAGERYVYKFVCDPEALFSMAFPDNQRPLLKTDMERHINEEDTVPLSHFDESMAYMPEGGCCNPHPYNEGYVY
sequence,measurement,setting,value
TGGGGT,binding signal,[1],"1.05 fold enrichment (6-mer frequency, TF over GST control)"
same,binding signal,[2],"1.12 fold enrichment (6-mer frequency, TF over GST control)"
same,binding signal,[3],"1.1 fold enrichment (6-mer frequency, TF over GST control)"
same,binding signal,[4],"1.09 fold enrichment (6-mer frequency, TF over GST control)"
same,binding signal,[5],"1.03 fold enrichment (6-mer frequency, TF over GST control)"
same,binding signal,[6],"1.09 fold enrichment (6-mer frequency, TF over GST control)"
same,binding signal,[7],"1.02 fold enrichment (6-mer frequency, TF over GST control)"
same,binding signal,[8],"1.13 fold enrichment (6-mer frequency, TF over GST control)"
same,binding signal,[9],"1.08 fold enrichment (6-mer frequency, TF over GST control)"
same,binding signal,[10],"1.21 fold enrichment (6-mer frequency, TF over GST control)"
same,binding signal,[11],"1.08 fold enrichment (6-mer frequency, TF over GST control)"
same,binding signal,[12],"1.14 fold enrichment (6-mer frequency, TF over GST control)"
same,binding signal,[13],"1.02 fold enrichment (6-mer frequency, TF over GST control)"
same,binding signal,[14],"1.2 fold enrichment (6-mer frequency, TF over GST control)"
same,binding signal,[15],"1.2 fold enrichment (6-mer frequency, TF over GST control)"
same,binding signal,[16],"1.08 fold enrichment (6-mer frequency, TF over GST control)"
same,binding signal,[17],"1.05 fold enrichment (6-mer frequency, TF over GST control)"
same,binding signal,[18],"1.14 fold enrichment (6-mer frequency, TF over GST control)"
same,binding signal,[19],"1.09 fold enrichment (6-mer frequency, TF over GST control)"
